{
  "source": "PubChem BioAssay AID686978",
  "about": "(National Center for Advancing Translational Sciences (NCATS), 2013)",
  "note": "Among all 420,000 compounds or so, about 64,000 (15%) were called active. Roughly 27% stayed inconclusive and do not appear here. The list is a sample of the results. Values without a mark were called inactive. Calls come from the whole dose curve; as a rule, active = well fitted inhibition curve with a large enough effect; inconclusive = small, poorly fitted or top-dose-only effect; inactive = flat fitted curve, though single readings scatter. % is set by controls: 0 for no effect and ±100 for the full control effect; potency is the fitted concentration of half-maximal effect.",
  "data": [
    {"experiment": "qHTS for Inhibitors of human tyrosyl-DNA phosphodiesterase 1 (TDP1): qHTS in cells in absence of CPT; note: nearly all actives have a fitted effect of over 55% in size", "conditions": "DT40 Tdp1-/- hTDP1 cells, no CPT, ATP luminescence, 48 h; activity change, negative = growth inhibition: at 46.2 µM (top of the series)", "summary_of_the_method": "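No-CPT arm: Tdp1-/-;hTDP1 DT40 cells (400/well) plus compounds, incubated ≥48 hr at 37 °C. Readout CellTiter-Glo luminescence.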", "units": {"activity change, negative = growth inhibition": "%"}, "values": [
      {"smiles": "Nc1ccccc1SCc1cc([N+](=O)[O-])cc2c1OCOC2", "activity change, negative = growth inhibition": -24.8},
      {"smiles": "COc1ccccc1CNC(=O)CSc1nc(=O)n(Cc2ccncc2)c2c1CCC2", "activity change, negative = growth inhibition": 5.82},
      {"smiles": "Cc1cccc(C)c1OCCN1CCOCC1", "activity change, negative = growth inhibition": -24.1},
      {"smiles": "CC1CCCCN1S(=O)(=O)c1ccc(S(=O)(=O)N(CC(=O)Nc2ccccc2)Cc2cccs2)cc1", "note": "(centres undefined)", "Potency": "25.9 µM (active)"},
      {"smiles": "CC1CN(Cc2ccccc2)C(=S)NC1=O", "note": "(centres undefined)", "Potency": "inactive"},
      {"smiles": "O=C(c1ccccc1F)N1CCN(S(=O)(=O)c2ccc(Br)cc2)CC1", "activity change, negative = growth inhibition": -0.0728},
      {"smiles": "CCOCCCNC(=O)Cc1cc(=O)[nH]c(=O)[nH]1", "activity change, negative = growth inhibition": -0.0606},
      {"smiles": "Cn1nnnc1SCC(=O)Nc1sccc1C(N)=O", "activity change, negative = growth inhibition": -0.145},
      {"smiles": "O=C(/C(=C/c1cccc(Cl)c1)c1nc2ccccc2[nH]1)c1ccccc1", "Potency": "23.1 µM (active)"},
      {"smiles": "O=C1[C@H]2[C@@H](c3ccc(Cl)cc3)N3C(=O)N(c4cccc(F)c4)C(=O)[C@@]3(Cc3ccccc3)[C@H]2C(=O)N1C1CCCCC1", "activity change, negative = growth inhibition": -24},
      {"smiles": "Cc1cc(F)ccc1S(=O)(=O)Nc1ccc(C(=O)N(C)Cc2ccco2)cc1", "activity change, negative = growth inhibition": -6.11},
      {"smiles": "O=c1cc(CO)oc(C(Nc2cccc([N+](=O)[O-])c2)c2ccccn2)c1O", "note": "(centres undefined)", "activity change, negative = growth inhibition": -2.19},
      {"smiles": "Cc1c(S(=O)(=O)NCc2ccccc2)c(=O)n(C)c(=O)n1C", "activity change, negative = growth inhibition": 11.6},
      {"smiles": "CCN(CC)c1nc(-c2ccccc2)cc(C(F)(F)F)c1C#N", "activity change, negative = growth inhibition": -7.9},
      {"smiles": "COCCCn1c(C(=O)NC2CCCCC2)cc2c(=O)n3cccc(C)c3nc21", "Potency": "16.4 µM (active)"},
      {"smiles": "COCCn1c(C)cc(C2=NNC(=Nc3ccc(F)cc3)SC2)c1C", "Potency": "14.6 µM (active)"},
      {"smiles": "O=C(Nc1ccc2nc(SCC(=O)N3CCc4ccccc43)sc2c1)c1ccccc1F", "activity change, negative = growth inhibition": -22},
      {"smiles": "Nc1ncnc2c1ncn2[C@@H]1O[C@H](C(=O)NS(=O)(=O)c2c(Cl)nc3sccn23)[C@@H](O)[C@H]1O", "activity change, negative = growth inhibition": -0.108},
      {"smiles": "CCOC(=O)[C@H]1[C@H]2COc3cc(OC)ccc3[C@@H]2N2C(=O)N(c3ccc(Br)cc3)C(=O)[C@@]12C", "Potency": "18.4 µM (active)"},
      {"smiles": "COc1ccc(NC(=O)CN(C)C(=O)c2n[nH]c3ccccc23)cc1", "activity change, negative = growth inhibition": -22.5},
      {"smiles": "COCCn1c(SCC(=O)Nc2ccccc2F)nc2c(c1=O)SCC2", "activity change, negative = growth inhibition": -2.31},
      {"smiles": "O=C(Nc1ccnn1C1CCN(C/C=C/c2ccc(F)cc2)CC1)C1CCCC1", "activity change, negative = growth inhibition": -24.1},
      {"smiles": "Cc1nnc(NC(=O)Cn2c(=O)sc3ccccc32)s1", "activity change, negative = growth inhibition": -4.38},
      {"smiles": "O=C(Nc1ccccc1Cl)c1ccccc1S(=O)(=O)c1ccccc1[N+](=O)[O-]", "activity change, negative = growth inhibition": -2.25},
      {"smiles": "CCOc1cccc(C(=O)Nc2nnc(S(=O)(=O)N(C)c3ccc(C)cc3)s2)c1", "Potency": "23.1 µM (active)"},
      {"smiles": "Cc1ccc(NC(=O)C(=O)NCc2ccco2)c(C)c1", "activity change, negative = growth inhibition": -25.9},
      {"smiles": "Cc1cc(Nc2cccc(C(F)(F)F)c2)nc2ccc(NC(=O)c3ccc(=O)[nH]c3)cc12", "Potency": "4.61 µM (active)"},
      {"smiles": "COC(=O)c1ccc2nc(-c3ccc(OC)c(OC)c3)c(Cc3ccccc3)n2c1", "Potency": "20.6 µM (active)"},
      {"smiles": "O=C(NCc1cccc(CNC(=O)Nc2cccc(O)c2)c1)Nc1cccc(O)c1", "activity change, negative = growth inhibition": -4.41},
      {"smiles": "O=C1N=C2SCCN2/C1=C\\c1c(Cl)cccc1Cl", "activity change, negative = growth inhibition": -11.7},
      {"smiles": "O=C(N[C@@H](Cc1c[nH]c2ccccc12)C(=O)O)OCC1c2ccccc2-c2ccccc21", "activity change, negative = growth inhibition": -25.3},
      {"smiles": "CCOc1ccc(NC(=O)N(CCC(C)C)C(C)c2ccco2)cc1", "note": "(centres undefined)", "Potency": "20.6 µM (active)"},
      {"smiles": "Cc1ccc2c(NC(=O)C3CC3)cccc2n1", "activity change, negative = growth inhibition": 6.95},
      {"smiles": "CCCNC(=O)CN(Cc1ccccc1F)S(=O)(=O)c1ccc(C)cc1", "activity change, negative = growth inhibition": -16.3},
      {"smiles": "O=C(Nc1cc(Cl)ccc1N1CCOCC1)c1ccc(N2CCCC2=O)cc1", "activity change, negative = growth inhibition": -29},
      {"smiles": "CCN(CCCNC(=O)c1c(C)oc2ncn(CC(C)C)c(=O)c12)Cc1ccccc1", "activity change, negative = growth inhibition": -17.9},
      {"smiles": "COc1ccc(NC(=O)C(=O)NCc2ccco2)cc1", "activity change, negative = growth inhibition": -2.26},
      {"smiles": "Cc1cccc(-n2ncc(Cl)c(Cl)c2=O)c1", "Potency": "4.11 µM (active)"},
      {"smiles": "COCCNC(=O)c1onc(CSc2cccc(C)c2)c1C(=O)O", "activity change, negative = growth inhibition": -8.38},
      {"smiles": "COc1cccc(COC(=O)C2CCN(S(=O)(=O)c3ccc(Cl)cc3)CC2)c1OC", "activity change, negative = growth inhibition": -25.1},
      {"smiles": "CC(C)c1ccc(OCC(O)Cn2cnc3ccccc32)cc1", "note": "(centres undefined)", "Potency": "14.6 µM (active)"},
      {"smiles": "CC/C(Cc1ccccc1)=N/NC(=O)CCn1nnc2ccccc21", "activity change, negative = growth inhibition": 0.293},
      {"smiles": "COc1ccccc1CCn1c(=O)c(-c2cn(C)c3ccccc23)nc2cncnc21", "activity change, negative = growth inhibition": 3},
      {"smiles": "CCOC(=O)c1c(C)oc2ccc(N(C(=O)c3ccncc3)S(=O)(=O)c3ccc(CC)cc3)cc12", "Potency": "2.91 µM (active)"},
      {"smiles": "O=Cc1c(NCCc2cccc(F)c2)c2ccccc2[nH]c1=O", "activity change, negative = growth inhibition": -6.03},
      {"smiles": "NNC(=O)C1CC(O)CN1S(=O)(=O)c1ccc(Cl)cc1", "note": "(centres undefined)", "activity change, negative = growth inhibition": 11.9},
      {"smiles": "Cc1ccc(C)c(N2CCN(C(=O)CCCCn3c(=O)[nH]c4ccccc4c3=O)CC2)c1", "Potency": "20.6 µM (active)"},
      {"smiles": "Cc1ccc(S(=O)(=O)N(Cc2cccc([N+](=O)[O-])c2)C(=O)N2CCN(C)CC2)cc1", "activity change, negative = growth inhibition": -4.4},
      {"smiles": "COc1ccc(-c2nnc(SCC(=O)NC3CCCCC3)o2)cc1OC", "activity change, negative = growth inhibition": -28.8},
      {"smiles": "c1ccc(CNc2ncncc2-c2cccnc2)cc1", "activity change, negative = growth inhibition": -3.74},
      {"smiles": "COc1ccc(CN2CCN(Cc3ccc(OC)c(OC)c3OC)CC2)cc1", "activity change, negative = growth inhibition": -19.3},
      {"smiles": "Cc1ccc(N2C(=O)C3CC3C2=O)cc1", "note": "(centres undefined)", "activity change, negative = growth inhibition": 11},
      {"smiles": "COc1cccc(NC(=O)CN(C)S(=O)(=O)c2ccc(C)cc2)c1", "activity change, negative = growth inhibition": -27.5},
      {"smiles": "O=C(NNC(=O)C1CCN(c2ncccn2)CC1)c1ccccc1", "activity change, negative = growth inhibition": -10},
      {"smiles": "CCOC(=O)c1cnc2[nH]c3ccccc3n2c1=O", "activity change, negative = growth inhibition": -6.89},
      {"smiles": "COc1cc(OC)cc(-c2c(C#Cc3ccsc3)c3cc(-c4ccc(SC)cc4)ccc3n2C)c1", "activity change, negative = growth inhibition": -1.65},
      {"smiles": "C#CCNC(=O)C[C@@H]1C[C@@]2(C(=O)OCC)CCCC=C2N(Cc2ccco2)C1=O", "activity change, negative = growth inhibition": -22},
      {"smiles": "Cc1ccc(S(=O)(=O)N(CC(=O)NCc2ccco2)c2ccccc2C)cc1", "activity change, negative = growth inhibition": -25.5},
      {"smiles": "O=S(=O)(NCC(c1ccco1)N1CCOCC1)c1cc(F)ccc1F", "note": "(centres undefined)", "activity change, negative = growth inhibition": -9.31},
      {"smiles": "CCOC(=O)CN(C(=O)CN1CCOCC1)c1ccc(Br)cc1", "activity change, negative = growth inhibition": -10.1},
      {"smiles": "CCN(CC(=O)Nc1ccc(NC(C)=O)cc1)C(=O)C1CC(=O)N(c2ccc3c(c2)OCCO3)C1", "note": "(centres undefined)", "activity change, negative = growth inhibition": -28.8},
      {"smiles": "CCc1ccc(NC(=O)Cn2c(=O)n(CCC(=O)NCc3ccc4c(c3)OCO4)c(=O)c3ccccc32)cc1", "Potency": "9.2 µM (active)"},
      {"smiles": "CCOC(=O)c1cn(Cc2cccc(C)c2)nn1", "activity change, negative = growth inhibition": -21.4},
      {"smiles": "N#Cc1c(-c2ccccc2)c(-c2ccccc2)n[nH]c1=O", "activity change, negative = growth inhibition": -17.4},
      {"smiles": "Nc1cccnc1Sc1ccccc1", "activity change, negative = growth inhibition": -8.79},
      {"smiles": "COc1cc(OC)cc(C(=O)NC(=S)N2CCN(c3ccc(C(F)(F)F)cc3[N+](=O)[O-])CC2)c1", "Potency": "16.4 µM (active)"},
      {"smiles": "COc1ccc(-c2nc(CN3CCC(C(=O)NCc4ccccc4)CC3)c(C)o2)cc1OC", "activity change, negative = growth inhibition": -0.259},
      {"smiles": "Cc1ccc(-n2c(=O)cc(N3CCN(Cc4ccccc4)CC3)[nH]c2=O)cc1", "activity change, negative = growth inhibition": -10.6},
      {"smiles": "CCN(CC)C(=O)[C@H]1CC(CC(=O)NCc2ccco2)C(=O)N2CCc3c([nH]c4ccccc34)[C@]12C", "note": "(some centres undefined)", "activity change, negative = growth inhibition": -17.4}
    ]}
  ]
}
